# Assay outcomes (PubChem)
# This is a sample that favours compounds with a hit; in the whole collection about 2.8% have one here.
# dFosB act-1: activators of delta FosB homodimer, primary screen, biochemical, fluorescence polarization, TAMRA-CDK5 oligo, single point; Protein FosB (Mus musculus), P13346; purified delta FosB; percent of positive-control signal above neutral wells; activation, % at 25 µM; hit rate 0.99% among 340,000; AID 493131, 2011;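 active means mean activation above about 17%, with every replicate also reaching it, limit read from the data, passing the limit was not always enough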
# PglD inh: C. jejuni PglD acetyltransferase inhibitors, primary screen, biochemical, DTNB colorimetric, single point; UDP-N-acetylbacillosamine N-acetyltransferase PglD (Campylobacter jejuni); purified PglD enzyme, DTNB colorimetric CoA detection; inhibition, % at 12.5 µM; hit rate 0.098% among 360,000; AID 602405, 2012; in the data active means inhibition above about 16%, passing the limit was not always enough
# SIRT5 block: SIRT5 desuccinylase inhibitors, primary screen, biochemical, fluorescence imaging, single point, set 5; NAD-dependent protein deacylase sirtuin-5, mitochondrial (Homo sapiens), Q9NXA8; Purified SirT5, succinyl-peptide AMC, trypsin-coupled fluorescence; inhibition, % at 15 µM; hit rate 1.1% among 330,000; AID 652115, 2013; in the data active means inhibition above about 15%
# Target sequence (Q9NXA8 whole entry, looked up): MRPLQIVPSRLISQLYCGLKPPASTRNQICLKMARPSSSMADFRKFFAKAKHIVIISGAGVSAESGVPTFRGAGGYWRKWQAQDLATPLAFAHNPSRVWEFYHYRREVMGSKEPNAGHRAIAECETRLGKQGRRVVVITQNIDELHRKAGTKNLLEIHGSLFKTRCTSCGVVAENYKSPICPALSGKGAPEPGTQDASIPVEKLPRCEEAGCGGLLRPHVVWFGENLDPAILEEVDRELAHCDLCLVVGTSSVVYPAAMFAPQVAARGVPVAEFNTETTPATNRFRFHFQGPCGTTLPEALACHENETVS
# PvdQ acylase: P. aeruginosa PvdQ acylase inhibitors, primary screen, biochemical, fluorescence, plate reader and imaging, single point; PvdQ acylase [Pseudomonas aeruginosa LESB58]; purified PvdQ acylase; hit rate 0.063% among 340,000; inhibition, % at 10 µM; AID 488965, 2010; in the data active means inhibition above about 30%, passing the limit was not always enough;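 further: 0% = vehicle neutral wells and 100% = reference inhibitor wells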
# CDK5 inh: inhibitors of human CDK5/p35 kinase, primary screen, biochemical, single concentration | Recombinant CDK5/p35, ADP-Glo luminescence, 60 min | Cyclin-dependent kinase 5 (Homo sapiens) + Cyclin-dependent kinase 5 activator 1 (Homo … | hit rate 0.01% among 330,000 | AID 488839, 2010 | inhibition, % at 10 µM;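 active means highest replicate inhibition of at least 50% and at least 75% of replicates reaching 50%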;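 further: plate controls were DMSO neutral control for no effect and GW8510 at 10 µM for full effect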
# FGF22 binding: binders of human FGF22 protein, primary screen, FGF22 synaptogenesis inhibitor project, biophysical, thermal shift, single point; Fibroblast growth factor 22 (Homo sapiens), Q9HCT0; activity (Tm shift, normalised), % at 9.99 µM; AID 651658, 2012; recombinant FGF22 thermal shift, SYPRO orange fluorescence; percent of sucrose octasulfate shift, DMSO zero; hit rate 1.5% among 340,000;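 active means mean Tm shift, scaled 0 neutral to 100 positive control, at about 1.3% or above, every replicate too, limit read from the data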
# Target sequence (Q9HCT0 whole entry, looked up): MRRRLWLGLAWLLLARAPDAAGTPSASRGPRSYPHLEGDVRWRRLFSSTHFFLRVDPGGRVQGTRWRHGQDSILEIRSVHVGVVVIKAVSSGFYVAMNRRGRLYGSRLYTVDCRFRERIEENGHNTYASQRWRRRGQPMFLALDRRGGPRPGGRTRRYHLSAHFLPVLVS
# dFosB act-2: activators of mouse delta FosB DNA binding, confirmation, biochemical, fluorescence polarization, TAMRA-CDK5 oligo, cherry-picked samples. shares compounds with dFosB act-1. purified delta FosB; normalised: neutral wells 0, positive control 100. activation, % at 24.9 µM. 2,400 tested, under 10 active;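 active means highest replicate activation at or above 34% and every replicate reaching that threshold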;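 further: higher polarization means more probe DNA bound by delta FosB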
# * marks the source's active call; other numbers are inactive results; · = not tested or not shown; ! = not confirmed by another sample.
SMILES,dFosB act-1,PglD inh,SIRT5 block,PvdQ acylase,CDK5 inh,FGF22 binding,dFosB act-2
Nc1ccc2c(c1)C(=O)c1ccc(Cl)cc1-2,1,4,·,-17,-2,1,·
Nc1nccc(-c2cc(-c3ccc(Cl)cc3Cl)no2)n1,93*,-6,-2,-5,0,0,-15
O=C(CSc1nnnn1-c1ccccc1)Nc1ncc(Cc2ccccc2Cl)s1,39*,·,1,-1,0,0,0
CCc1cccc(OCCOC(=O)CNS(=O)(=O)c2ccc(NC(C)=O)cc2)c1,56*,5,-13,-6,1,0,3
COC(=O)c1ccccc1NC(=O)CSc1nnnn1-c1ccc(C)cc1C,31*,1,·,-10,-2,·,1
CN(C)CCCNc1ncnc2sc(-c3ccccc3)cc12,27*,-6,-5,-10,-1,0,1
Cc1noc(C)c1S(=O)(=O)N(C)C[C@H]1OCCCC[C@@H](C)Oc2ccc(NS(=O)(=O)c3cccs3)cc2C(=O)N([C@@H](C)CO)C[C@H]1C,·,-3,6,·,·,0,·
COc1ccc(Cl)cc1NC(=O)c1nnn(CC(=O)Nc2ccc(OC)c(OC)c2)c1N,94*,3,-4,-13,2,0,2
Cc1noc(C)c1S(=O)(=O)Nc1ccc2c(c1)C(=O)N([C@@H](C)CO)C[C@@H](C)[C@H](CN(C)C(=O)Nc1cccc3ccccc13)OCCCC[C@@H](C)O2,·,-1,10,·,·,0,·
O=C(COC(=O)/C=C/c1cccc(C(F)(F)F)c1)NC(c1ccccc1)c1ccccc1,26*,8,·,-12,-5,·,5
COc1cc(-c2ccc3oc(-c4ccsc4)cc(=O)c3c2)cc(OC)c1OC,44*,2,·,-7,0,0,-12
N#CC1=C(N)N2C(=C(C#N)C1c1cccc(Br)c1)Nc1ccccc12 (configuration not stated),27*,·,0,-8,0,43*,-1
O=C(COC(=O)/C=C/c1cccc(Cl)c1)Nc1ccc2[nH]c(=O)[nH]c2c1,27*,·,-2,-3,0,0,0
C[C@@H]1CN([C@@H](C)CO)C(=O)c2cc(NS(=O)(=O)c3ccc(Cl)cc3)ccc2O[C@@H](C)CCCCO[C@H]1CN(C)Cc1ccc2c(c1)OCO2,·,8,5,·,·,·,·
O=C([C@H]1[C@H](CO)[C@H]2Cn3c(ccc(-c4ccncc4)c3=O)[C@@H]1N2Cc1cccnc1)N1CCOCC1,·,2,-11,·,·,0,·
Cc1nn(CC(=O)Nc2ccc(Cl)cc2)c(=O)c2cc(-c3ccccc3)nn12,30*,0,-3,9,0,0,-2
Cc1nnc(SCC(=O)N(CC(C)C)c2c(N)n(CC(C)C)c(=O)[nH]c2=O)n1-c1ccccc1,-3,·,4,-12,-3,0,·
C[C@@H]1CN([C@H](C)CO)C(=O)Cc2cc(NC(=O)Nc3ccc4c(c3)OCO4)ccc2O[C@@H]1CN(C)Cc1ccc(Oc2ccccc2)cc1,·,-1,1,·,·,0,·
COc1ccc2cc3[n+](cc2c1OC)CCc1cc2c(cc1-3)OCO2,36*!,1,4,0,0,0,2
CC(C)NC(=O)N(C)C[C@@H]1Oc2ccc(NS(=O)(=O)c3cn(C)cn3)cc2CC(=O)N([C@H](C)CO)C[C@H]1C,·,1,-2,·,·,0,·
Cc1cccc(NC(=O)COC(=O)c2n[nH]c3ccccc23)c1C,25*,1,2,-15,1,0,7
COc1ccc(/C=C/C(=O)OCC(=O)Nc2cc(C(F)(F)F)ccc2Cl)cc1,31*,·,-7,-7,1,0,1
COc1ccc(CN(C)C[C@@H]2OCCCC[C@@H](C)Oc3ccc(NC(=O)c4ccncc4)cc3C(=O)N([C@@H](C)CO)C[C@@H]2C)cc1,·,-2,1,·,·,0,·
CC1CCN(S(=O)(=O)c2ccc(NC(=O)Cn3nnc(-c4ccccc4F)n3)cc2)CC1,78*,1,·,1,4,·,4
O=C(Nc1ccc2oc(-c3ccccc3F)nc2c1)c1cncc(Br)c1,22*,-1,·,-2,2,·,1
SMILES,dFosB act-1,PglD inh,SIRT5 block,PvdQ acylase,CDK5 inh,FGF22 binding,dFosB act-2
Cc1ccc2cc3cc(C(=O)NCc4ccc5c(c4)OCO5)oc3nc2c1,56*,8,·,-3,0,·,3
C[C@H]1CN([C@@H](C)CO)C(=O)c2cc(C3=CCCC3)cnc2O[C@@H]1CN(C)C(=O)CN(C)C,·,0,1,·,·,0,·
CCC(=O)N1[C@@H](CO)[C@@H](c2ccccc2)C12CN(C(=O)NC1CCCC1)C2,·,·,-1,·,·,·,·
CSc1ncccc1C(=O)NCCc1ccc(S(N)(=O)=O)cc1,2,0,-2,0,0,0,·
Cc1ccc(CSCC(=O)N/N=C/c2ccc(OCC(=O)Nc3ccc(C)cc3)cc2)cc1,27*,1,·,1,1,·,9
COc1ccc2cc3c(N)nn(C(=O)c4cccc(F)c4)c3nc2c1,51*,·,-4,1,0,0,-2
O=S(=O)(Cc1ccccc1)NCC[C@@H]1CC[C@H](NS(=O)(=O)c2ccc(F)cc2)[C@@H](CO)O1,·,0,-3,·,·,0,·
CCCNC(=O)N1[C@H](CO)[C@@H](c2ccccc2)C12CN(C(=O)C1CCCCC1)C2,·,·,-5,·,·,0,·
Oc1ccc2ccccc2c1N=Nc1ccc(F)cc1,104*,-1,0,-4,1,0,·
CC(C)NC(=O)Nc1ccc2c(c1)C(=O)N(C)[C@@H]1CC[C@@H](CC(=O)Nc3ccccc3)O[C@H]1CO2,·,3,3,·,·,0,·
CC1CCN(CC(=O)Nc2cc(C(F)(F)F)ccc2Cl)CC1,4,-5,0,-5,1,0,·
CO[C@H]1CN(C)C(=O)c2cc(NC(C)=O)ccc2OC[C@H](C)N(C(=O)Cc2cccnc2)C[C@@H]1C,·,10,2,·,·,0,·
